From the antibiotic and cytotoxicity screens of Wong et al. (2023)
Among all 39,000 compounds or so, about 3,300 (8.5%) were called active. The full list was thinned out, with actives kept by preference.

test system: HepG2; assay: cytotoxicity call (relative viability < 0.9); conditions: 10 µM

Row | Compound | cytotoxicity call
1 | COc1ccc(S(=O)(=O)N(C)C[C@H]2OCCCC[C@H](C)Oc3ccc(NS(C)(=O)=O)cc3C(=O)N([C@H](C)CO)C[C@@H]2C)cc1 | inactive
2 | COc1ccccc1C(=O)Nc1ccc2c(c1)C(=O)N(C)[C@H]1CC[C@H](CC(=O)NCc3ccc(Cl)c(Cl)c3)O[C@H]1CO2 | active
3 | O=C(O)c1n[nH]c2c1CCCC2 | inactive
4 | C[C@@H]1CCCCO[C@H](CN(C)Cc2ccc3c(c2)OCO3)[C@H](C)CN([C@H](C)CO)C(=O)c2cc(NS(=O)(=O)c3ccc(Cl)cc3)ccc2O1 | inactive
5 | COc1ccc(S(=O)(=O)Nc2ccc3c(c2)C(=O)N([C@@H](C)CO)C[C@H](C)[C@@H](CN(C)C(=O)Nc2cccc4ccccc24)OCCCC[C@H](C)O3)cc1 | inactive
6 | CCOc1nc2c(N)ncnc2n1CC | inactive
7 | Cc1noc(C)c1NC(=O)N(C)C[C@@H]1Oc2ccc(NC(=O)Cn3cnnn3)cc2C(=O)N([C@@H](C)CO)C[C@H]1C | inactive
8 | C[C@@H]1CN([C@@H](C)CO)C(=O)c2cccc(NC(=O)c3ccncc3)c2O[C@@H]1CN(C)S(=O)(=O)c1cn(C)cn1 | inactive
9 | CN1CCC(=C2c3ccccc3Sc3ccccc32)CC1.O=C(O)C=CC(=O)O | active
10 | COc1ccc(S(=O)(=O)N(C)C[C@@H]2Oc3ccc(NC(=O)C4CC4)cc3C(=O)N([C@@H](C)CO)C[C@H]2C)cc1 | inactive
11 | C[C@@H]1CCCCO[C@@H](CN(C)C(=O)Nc2ccc(F)cc2)[C@@H](C)CN([C@@H](C)CO)C(=O)c2cc(NC(=O)C3CCCCC3)ccc2O1 | inactive
12 | C[C@@H]1CN([C@@H](C)CO)C(=O)c2cccc(NS(=O)(=O)c3ccc(F)cc3)c2O[C@H]1CN(C)Cc1ccc(Oc2ccccc2)cc1 | inactive
13 | Cc1noc(C)c1S(=O)(=O)Nc1ccc2c(c1)C(=O)N([C@H](C)CO)C[C@@H](C)[C@H](CN(C)Cc1ccc(C(F)(F)F)cc1)OCCCC[C@H](C)O2 | active
14 | NS(=O)(=O)c1ccc(O)c([N+](=O)[O-])c1 | inactive
15 | C[C@H](CO)N1C[C@H](C)[C@@H](CN(C)C(=O)Cc2ccncc2)Oc2cc(C#CC3(O)CCCC3)ccc2S1(=O)=O | inactive
16 | C[C@H]1CN(C(=O)CSc2nnc3c4ccccc4n(Cc4cccc(Cl)c4)c3n2)CCN1C(=O)c1ccccc1F | inactive
17 | Cc1ccc(S(=O)(=O)Nc2ccc3c(c2)CC(=O)N([C@@H](C)CO)C[C@H](C)[C@@H](CN(C)Cc2ccc(C(F)(F)F)cc2)O3)cc1 | active
18 | Cc1ccc(S(=O)(=O)Nc2ccc3c(c2)C(=O)N([C@@H](C)CO)C[C@H](C)[C@H](CN(C)Cc2ccc(-c4ccccc4)cc2)O3)cc1 | inactive
19 | C[C@@H]1CCCCO[C@H](CN(C)CC2CCCCC2)[C@@H](C)CN([C@H](C)CO)C(=O)c2cc(NC(=O)Nc3ccc4c(c3)OCO4)ccc2O1 | inactive

Row | Compound | cytotoxicity call
20 | C[C@H]1CN([C@@H](C)CO)C(=O)Cc2cc(N(C)C)ccc2O[C@@H]1CN(C)S(=O)(=O)c1ccc(Cl)cc1 | inactive
21 | Cc1noc(C)c1S(=O)(=O)N(C)C[C@H]1OCCCC[C@H](C)Oc2ccc(NC(=O)Nc3ccc(C(F)(F)F)cc3)cc2C(=O)N([C@H](C)CO)C[C@@H]1C | inactive
22 | COc1ccc(-c2coc3cc(O)ccc3c2=O)cc1 | inactive
23 | COc1ccc(CN(C)C[C@@H]2OCCCC[C@@H](C)Oc3ccc(NC(=O)Cc4ccccc4)cc3C(=O)N([C@H](C)CO)C[C@H]2C)cc1 | inactive
24 | C[C@H](CO)N1C[C@H](C)[C@H](CN(C)S(C)(=O)=O)Oc2ccc(NS(C)(=O)=O)cc2CC1=O | inactive
25 | CN1CCN(C(=O)C[C@H]2CC[C@H]3[C@@H](COC[C@H](O)CN3Cc3ccc(Oc4ccccc4)cc3)O2)CC1 | inactive
26 | C[C@@H]1CCCCO[C@@H](CN(C)C(=O)C2CCCCC2)[C@H](C)CN([C@@H](C)CO)C(=O)c2cc(NS(=O)(=O)c3ccc(Cl)cc3)ccc2O1 | inactive
27 | CC(C)CC#Cc1ccc2c(c1)O[C@H](CN(C)C(=O)c1cccnc1)[C@@H](C)CN([C@@H](C)CO)S2(=O)=O | inactive
28 | C[C@H](CO)N1C[C@H](C)[C@H](CN(C)Cc2ccc(Oc3ccccc3)cc2)Oc2ccc(NC(=O)Cc3ccccc3)cc2CC1=O | inactive
29 | C[C@@H]1CN([C@H](C)CO)C(=O)c2cc(NC(=O)Nc3ccc4c(c3)OCO4)ccc2O[C@H]1CN(C)Cc1ccc(-c2ccccc2)cc1 | active
30 | COc1ccc([C@@H]([C@H](Cc2ccccc2)OC(C)=O)N2C[C@H](CC(=O)N(C)C)[C@@H]3C(=NO[C@H]3c3ccccc3)[C@@H]2Cc2ccccc2)cc1 | inactive
31 | C[C@@H]1CN([C@H](C)CO)C(=O)c2cc(NS(=O)(=O)c3ccc(F)cc3)ccc2O[C@@H](C)CCCCO[C@H]1CN(C)S(=O)(=O)c1ccc(Cl)cc1 | inactive
32 | COc1ccc(S(=O)(=O)N(C)C[C@H]2Oc3c(NS(=O)(=O)c4cn(C)cn4)cccc3C(=O)N([C@H](C)CO)C[C@@H]2C)cc1 | inactive
33 | C[C@@H]1CCCCO[C@@H](CN(C)S(=O)(=O)c2ccc(Cl)cc2)[C@@H](C)CN([C@@H](C)CO)C(=O)c2cc(NC(=O)NC3CCCCC3)ccc2O1 | active
34 | Cc1noc(C)c1NC(=O)Nc1ccc2c(c1)CC(=O)N([C@@H](C)CO)C[C@@H](C)[C@@H](CN(C)CC1CC1)O2 | inactive
35 | COc1ccc(NC(=O)Nc2ccc3c(c2)C(=O)N([C@H](C)CO)C[C@@H](C)[C@@H](CN(C)S(C)(=O)=O)O3)cc1 | inactive
36 | CNC[C@@H]1OCCCC[C@H](C)Oc2ccc(NC(=O)Nc3ccc(C(F)(F)F)cc3)cc2C(=O)N([C@@H](C)CO)C[C@@H]1C | inactive
37 | COc1ccc(NC(=O)Nc2cccc3c2O[C@@H](CN(C)Cc2ccc(Cl)c(Cl)c2)[C@@H](C)CN([C@H](C)CO)C3=O)cc1 | active
